Source: ChEMBL document CHEMBL3988442, “University of Dundee, Small-Polar-MMV Screening Library” (2021)
Out of some 48,000 compounds screened, about 13,000 (27%) showed an effect of 50% or more. Some of the results follow.

test system: Wolbachia pipientis; assay: Anti-Wolbachia Cell-Based Screen; format: functional; parameters: scale not given: in the data most compounds retested in dose-response had high values; conditions: 5 µM

SMILES | Percent Effect
Cn1cnnc1-c1cncc(NCc2cccc3c2OCO3)c1 | -7.225%
CN(Cc1noc2c1CCCC2)C(=O)Cn1cnc2ccccc2c1=O | 0.7727%
CN1CCN(c2cc(CCNC(=O)C3CCC3)nc(C3CC3)n2)CC1 | -16.77%
Cc1cnn(CCC(=O)NS(=O)(=O)N2CCCc3ccccc32)c1 | 4.859%
COc1ccc(CN2CCCC(n3cccn3)C2)c(Cl)c1OC (stereo not drawn) | 1.14%
Cc1nn(Cc2ccc(C(=O)NCCCN3CCOCC3)o2)c(C)c1Cl | 123.2%
NC(=O)C1CCN(C(=O)c2ccccc2OCc2ccccc2Cl)CC1 | 5.008%
CS(=O)(=O)N1CCCC1CS(=O)(=O)c1ccccc1 (stereo not drawn) | 121.3%
CCc1ccc2nc(C)cc(C(=O)N3C[C@H]4CCC[C@@]4(CO)C3)c2c1 | -46.54%
CSCCN1CCN(c2nc(N)ncc2C)CC1 | -15.55%
Cc1ccc(N2C(=O)N[C@@H]3CCN(C(=O)C4CCCC4)[C@@H]3C2=O)cc1 | -4.286%
Cc1nc(NC(=O)c2c(-n3cnnn3)sc(C)c2C)sc1C | 111.3%
Cn1cnnc1C1CCN(C(=O)CCCOc2ccccc2F)CC1 | -1.592%
C(=C\c1ccc(CN2CCCC2)cn1)/c1ccccc1 | -4.188%
COCCN(Cc1nccs1)C(=O)c1cc(-c2ccc(C)s2)n[nH]1 | -12.01%
Cc1oc(-c2cccs2)nc1C(=O)N1CCCC1Cn1cccn1 (stereo not drawn) | 103.5%
COc1cccc(CNC(C)c2ccc(-n3ccnc3)cc2)c1O (stereo not drawn) | 3.228%
Cc1noc(CCNS(=O)(=O)N2CCCC2c2ccco2)n1 (stereo not drawn) | -8.363%
CCOCC1c2c(ncn2C)CCN1C(=O)c1ccoc1 (stereo not drawn) | 86.79%
NCC1Cc2cc(Cl)cc(-c3cncc(C(=O)N4CCCCC4)n3)c2O1 (stereo not drawn) | 0.4481%
CCn1cnnc1CNC(=O)NCC(O)c1ccc(OC)cc1 (stereo not drawn) | 3.56%
O=C(Cc1ccc(F)cc1Cl)N[C@@H]1CCNC[C@H]1O | 6.286%

SMILES | Percent Effect
Cl.c1csc(-c2noc(C3CCCNC3)n2)c1 (stereo not drawn) | 100.6%
O=C(C1CC1)N1CCN(C(=O)CSc2ccccn2)[C@H]2CS(=O)(=O)C[C@H]21 | -23.43%
Cc1nccc([C@H]2C[C@@H]3CCN(S(=O)(=O)C4CC4)C[C@H]3O2)n1 | 101.1%
O=C1CCCN1CCc1noc(-c2ccsc2)n1 | 1.002%
O=C(c1ccccn1)N1CCN(c2ccc(-n3cccc3)nn2)CC1 | 9.922%
CCn1cc(S(=O)(=O)NCC(OC)c2ccccc2)cn1 (stereo not drawn) | 8.527%
CCOCCNC(=O)c1cc(Br)c2c(c1)OCCO2 | -10.75%
COc1coc(C(=O)Nc2nc(C)cs2)cc1=O | 134.8%
Cc1cc(C)n(CC(=O)N2CCCCC2CCc2cccs2)c(=O)n1 (stereo not drawn) | 103.5%
Cc1ccc(CN2CCOCS2(=O)=O)cc1F | 130.8%
Cc1nc2c(c(=O)[nH]1)CN(Cc1ccc3c(c1)CCCN3C)CC2 | 56.56%
COC(=O)CCNC(=O)c1coc(COc2ccc(F)cc2)n1 | -5.567%
COc1ccc(CNC2CCc3ncnn3C2)cc1OCC1CC1 (stereo not drawn) | 83.43%
O=C1c2c(O)cc(O)cc2O[C@@H](c2ccc(O)cc2)[C@@H]1O | 0.6664%
Cc1cc(NC(C)C(=O)NCc2ccccc2)nc(-c2ccncc2)n1 (stereo not drawn) | 6.15%
COCCOc1ncccc1C(=O)Nc1c(C)cnn1CC1CC1 | -11.28%
COCC1CCN(S(=O)(=O)N2C[C@H](c3ccccc3)[C@@H](N)C2)CC1 | -1.102%
COCCCN1CC2(CCN(Cc3cc(C(C)C)no3)CC2)CC1=O | -15.73%
O=C(Nc1cc(-c2cccnc2)no1)C1CCCCC1 | -34.68%
CCC(CC)NC(=O)c1cccnc1N1CCCC1c1ccccn1 (stereo not drawn) | 119.8%
CNC(=O)C(NC(=O)CCc1cccc(OC2CCCC2)c1)C(C)C (stereo not drawn) | -3.816%
O=C1CN(C(=O)c2ccc(F)cc2)CC(O)CN1Cc1cccs1 (stereo not drawn) | 106.9%

SMILES | Percent Effect
COCc1ccc(C(=O)N2CCCN(Cc3cscn3)CC2)cc1 | 110%
CC(C)(C)c1ncc(C(=O)NCCSc2ccccn2)c(O)n1 | 2.392%
N#Cc1cccnc1N1CCC(c2nc(C(F)(F)F)c[nH]2)CC1 | -10.33%
Cc1cnn(CC2CCCN2Cc2nnc(C)o2)c1 (stereo not drawn) | 108.8%
Cc1csc(CN2C[C@@H]3COC[C@]3(C(=O)NCc3ccco3)C2)n1 | -36.74%
O=C(NCCNc1ncccn1)C1CCN(C(=O)c2ccoc2)CC1 | 101.2%
CC(C#N)NS(=O)(=O)c1ccc2c(c1)N(C)CCC2 (stereo not drawn) | -3.388%
CN(CC(=O)Nc1cccc(F)c1)Cc1nc(N)nc(N(C)C)n1 | 5.267%
Cc1[nH]ncc1C(=O)NCC1CCC2(CC1)OCCO2 | -7.861%
O=c1cc(Cn2ccnc2)nc2n1CCCN(CC1CCOCC1)C2 | -2.581%
Cc1c(-c2ccccc2)ncn1CCCNc1cccnc1 | -10.09%
N#Cc1ccnc(N2CCN(CC(O)c3cc(F)ccc3F)CC2)c1 (stereo not drawn) | -0.2819%
Cc1ccc2nc(CN3CCC(O)(CN4CCCC4)CC3)cc(O)c2c1 | 3.677%
CN1CCN(c2cc(NC(=O)c3cnccn3)ncn2)CC1 | -2.529%
CN1CCN(c2ncccn2)CC(C(=O)N(C)C)C1 (stereo not drawn) | 92.05%
Cc1ccnc(OC[C@@]23CCO[C@@H]2CCN(c2ncc(F)cn2)C3)n1.O=C(O)C(F)(F)F | -3.381%
CC(C)c1ncc2c(n1)CN(c1ncnc3[nH]ccc13)CC2 | 96.63%
CC(=O)N1[C@@H](C(=O)NCC2CC2)C[C@@H]2CN(Cc3nccs3)C[C@@H]21.O=C(O)C(F)(F)F | 88.62%
Cn1ccc2ccnc(CC3CN(C(=O)C4CCC(F)(F)CC4)C3)c21 | -0.631%
Cn1cc(C(=O)N2CC[C@@]3(O)CCN(C4CCCCC4)C[C@H]3C2)cn1 | -10.98%
Cn1ncc(N2CCOC(CCNC(=O)N3CCCCC3)C2)cc1=O (stereo not drawn) | 104.2%
CCn1nc(C)c(CN(CCOC)C(=O)c2ccccc2N(C)C)c1C | -7.863%

SMILES | Percent Effect
CC(C)Oc1cccc(C(=O)C2CCCN(C(=O)c3ncn[nH]3)C2)c1 (stereo not drawn) | -4.294%
CN(CCCc1cc(-c2cccc(F)c2)n[nH]1)C(=O)CCn1cncn1 | 11.69%
CC(NCc1cccc(S(=O)(=O)N(C)C)c1)c1ccccn1 (stereo not drawn) | -1.385%
Clc1ccc(CN2CCN(Cn3nccc3-c3cccnc3)CC2)s1 | 6.087%
Cc1ccc(=O)n(CC2(O)CCN(Cc3ccsc3)CC2)n1 | -12.71%
CC(=O)N1CCCN(C(=O)c2cnc3n[nH]c(C)c3c2)CC1 | 0.885%
COCCn1c(=O)n(C)c(=O)c2ccc(C3CCN(C(C)=O)CC3)nc21 | 55.11%
CN(C)c1cc(C2CCCN2C(=O)c2noc3c2CCCC3)ccn1 (stereo not drawn) | 74.42%
CS(=O)(=O)Nc1cccc(CNC(=O)CCNC(=O)c2cccs2)c1 | 4.351%
O=C(c1ccc[nH]1)N1CCOC2(COCCN(c3cncnc3)C2)C1 (stereo not drawn) | -9.951%
O=C(N[C@@H]1CN(Cc2ccc(F)c(F)c2)C[C@H]1O)c1cscn1 | 124.1%
Cc1ccc(CN(C(=O)NCC(c2cccs2)N(C)C)C2CC2)o1 (stereo not drawn) | 16.5%
CC1=Nc2c(c(O)nn2C(C)C)C(c2cccnc2)S1 (stereo not drawn) | 138.8%
Cc1nc(C)n(CC2CN(CCCOc3ccccc3)CCO2)n1 (stereo not drawn) | 117%
COCCN1CCN(CCCc2nnnn2-c2ccccc2)CC1 | -6.154%
CCN1CCCC(c2c(-c3ccccc3)ncn2Cc2cccnc2)C1 (stereo not drawn) | -13.51%
O=C(CCn1ccnc1)N1CC[C@@H](c2ccc3ccccc3c2)[C@H](O)C1 | 3.256%
Cc1cc(C)n(NC(=O)c2ccccc2F)c(=O)c1 | 67.62%
COc1ccc(C2OC(COc3ccc(C)cc3)=NN2C(C)=O)cc1 (stereo not drawn) | 120.9%
CCc1c(C)[nH]c(C(C)(N)CC)nc1=O.Cl (stereo not drawn) | 22.39%
O=C(N[C@@H]1CN(Cc2ccc3cc[nH]c3c2)C[C@H]1O)c1cnccn1 | 102.1%
CN(C)C(=O)CN1C[C@@H]2CC[C@H](C1)N(Cc1cccc(Cl)c1Cl)C2 | -2.337%

SMILES | Percent Effect
CCC(NCc1cc[nH]n1)c1nc(C(F)(F)F)cs1 (stereo not drawn) | -5.752%
Cc1nc(-c2ccc(F)cc2)nc2c1CCN(C(=O)CN(C)C)CC2 | 3.588%
Cn1ncc(N2CCC(CNC(=O)[C@@H](N)C3CCCCC3)CC2)cc1=O | -13.96%
CC(c1cccc(O)c1)N(C)S(N)(=O)=O (stereo not drawn) | 16.66%
CN(C)c1cc2c(nn1)CCN(C(=O)c1cc3c(s1)CCCC3)C2 | 1.352%
Cc1cc(N2CCC(C(=O)N(C)C)CC2)nc(-c2ccncc2)n1 | 121.6%
Cc1ccc([C@]2(O)CC[C@H]3CN(Cc4cccc(Cl)c4Cl)C[C@H]32)nc1.O=C(O)CC(O)(CC(=O)O)C(=O)O | -1.737%
O=C(c1ccccn1)N1C[C@@H]2CC[C@H](C1)N(C(=O)c1ccsc1)C2 | -66.93%
COc1ccc(CNc2ncc(-c3cc(C)no3)c(C(C)C)n2)cc1 | 97.64%
Cc1nc2ccccc2n(Cc2nnnn2C2CC2)c1=O | 11.64%
CC(C)(C)Oc1ccncc1NCc1cscn1 | -14.11%
COc1ccc(CCCC(=O)N2CCCC(n3cncn3)C2)cc1 (stereo not drawn) | -28.74%
COCCN1C[C@@H]2CN(c3ncccn3)C[C@@H]2C1=O | 3.665%
Cc1cc(C)n(C2CCCN(C(=O)Cc3csc(C)n3)C2)n1 (stereo not drawn) | 1.332%
Cn1nc2c(cc1=O)CN(Cc1ccc(-n3cccn3)cc1)CC2 | 6.074%
CN(C)CCOCC1CN(C(=O)c2cccn2C)Cc2ccnn2C1.O=C(O)C(F)(F)F.O=C(O)C(F)(F)F (stereo not drawn) | -5.365%
COc1ccc(-n2ncc(C(C)NC3CCOCC3)c2C)cc1 (stereo not drawn) | -6.318%
CC(C)(C)CN1CC[C@H](c2nnc(Cc3c[nH]c4ccccc34)o2)C1 | 1.678%
Cc1nc(CN2CCc3ncnc(-c4ccsc4)c3CC2)cs1.O=C(O)C(F)(F)F | -15.15%
CC(C)C(C(=O)NCc1ccccc1-n1cccn1)N(C)C (stereo not drawn) | -20.85%
